# Assays:
# Assay in all cases: DAPPL (digital affinity profiling via proximity ligation, sequencing); 10 mM Tris-HCl pH 7.5, 50 mM NaCl, 1 mM DTT, 4% glycerol, room temperature, 30 min; GST-TFs on glutathione beads, 16-mer random dsDNA library, 0.1% formaldehyde crosslink after washing; high values mean tight binding
# Settings in all cases: protein: recombinant; tags: N-terminal GST; dsDNA, one strand shown
# FLI1 = target: T1, FLI1 (Homo sapiens, UniProt Q01543 1-452)
# T1 sequence: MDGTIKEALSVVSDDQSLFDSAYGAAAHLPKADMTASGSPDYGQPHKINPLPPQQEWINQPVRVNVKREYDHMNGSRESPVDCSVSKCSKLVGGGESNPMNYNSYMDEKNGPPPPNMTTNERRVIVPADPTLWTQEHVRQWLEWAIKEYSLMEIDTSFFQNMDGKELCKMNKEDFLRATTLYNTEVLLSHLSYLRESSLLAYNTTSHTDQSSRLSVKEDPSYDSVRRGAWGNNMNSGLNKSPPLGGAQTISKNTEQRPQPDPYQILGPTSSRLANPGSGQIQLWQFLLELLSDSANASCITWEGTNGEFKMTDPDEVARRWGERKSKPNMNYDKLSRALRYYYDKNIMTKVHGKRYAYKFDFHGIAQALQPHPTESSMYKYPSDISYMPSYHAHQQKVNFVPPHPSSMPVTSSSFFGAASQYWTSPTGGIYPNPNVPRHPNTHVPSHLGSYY
# In short: (§1)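 Sequencing on an Illumina NextSeq500 followed washing, crosslinking with 0.1% formaldehyde, proximity ligation (BsaI/T4 ligase, 1 h, 37 °C) and PCR amplification of pools that had been incubated for 30 min at room temperature with 200 nmole of a random double-stranded 16-mer DNA library in Tris/NaCl/DTT/glycerol buffer. Each pool held DNA-barcoded human transcription factors, expressed in yeast as GST fusions and captured on glutathione beads, plus a tag-only sample. Binding signal is a hexamer's read frequency for a factor divided by its frequency in the tag-only sample.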
# ELK1 = target: T2, ELK1 (Homo sapiens, UniProt P19419 1-428)
# T2 sequence: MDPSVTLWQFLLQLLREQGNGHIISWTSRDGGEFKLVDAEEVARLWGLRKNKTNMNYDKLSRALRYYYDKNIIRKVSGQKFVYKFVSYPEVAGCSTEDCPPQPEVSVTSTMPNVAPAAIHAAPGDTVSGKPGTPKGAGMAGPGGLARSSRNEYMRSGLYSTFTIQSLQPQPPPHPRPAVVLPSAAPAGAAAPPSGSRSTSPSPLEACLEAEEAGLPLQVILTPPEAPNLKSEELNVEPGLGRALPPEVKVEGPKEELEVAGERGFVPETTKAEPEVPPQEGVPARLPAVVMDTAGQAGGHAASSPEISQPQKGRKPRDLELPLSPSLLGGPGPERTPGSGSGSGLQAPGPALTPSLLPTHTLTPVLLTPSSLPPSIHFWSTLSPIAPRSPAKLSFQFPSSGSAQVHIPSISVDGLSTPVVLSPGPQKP
# In short: as §1
# GABPA = target: T3, GABPA (Homo sapiens, UniProt Q06546 1-454)
# T3 sequence: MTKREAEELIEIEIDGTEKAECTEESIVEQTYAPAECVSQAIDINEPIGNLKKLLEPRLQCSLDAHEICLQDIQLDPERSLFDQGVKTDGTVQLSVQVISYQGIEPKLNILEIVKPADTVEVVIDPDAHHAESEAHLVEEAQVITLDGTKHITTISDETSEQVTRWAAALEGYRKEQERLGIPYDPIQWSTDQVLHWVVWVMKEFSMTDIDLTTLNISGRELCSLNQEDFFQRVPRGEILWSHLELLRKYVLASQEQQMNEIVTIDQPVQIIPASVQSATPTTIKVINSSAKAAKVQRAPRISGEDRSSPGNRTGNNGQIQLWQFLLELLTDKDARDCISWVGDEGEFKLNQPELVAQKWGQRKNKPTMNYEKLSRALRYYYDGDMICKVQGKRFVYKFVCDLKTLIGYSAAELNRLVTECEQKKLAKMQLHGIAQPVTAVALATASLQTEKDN
# In short: as §1
# ERG = target: T4, ERG (Homo sapiens, UniProt P11308 1-479)
# T4 sequence: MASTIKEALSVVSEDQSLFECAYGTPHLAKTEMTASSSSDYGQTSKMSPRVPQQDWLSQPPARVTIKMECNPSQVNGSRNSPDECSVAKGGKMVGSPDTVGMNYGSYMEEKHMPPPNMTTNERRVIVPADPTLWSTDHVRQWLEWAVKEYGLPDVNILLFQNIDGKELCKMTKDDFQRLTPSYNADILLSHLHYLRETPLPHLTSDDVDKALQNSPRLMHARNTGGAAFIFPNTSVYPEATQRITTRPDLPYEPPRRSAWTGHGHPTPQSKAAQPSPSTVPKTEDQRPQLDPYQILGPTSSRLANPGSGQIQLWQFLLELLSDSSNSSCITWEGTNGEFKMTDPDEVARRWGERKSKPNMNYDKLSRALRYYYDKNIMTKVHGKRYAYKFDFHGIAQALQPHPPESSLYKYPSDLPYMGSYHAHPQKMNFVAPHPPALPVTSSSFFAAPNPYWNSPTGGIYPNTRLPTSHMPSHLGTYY
# In short: as §1
# ELF1 = ELF1 (Homo sapiens, UniProt P32519 1-619)
# Chain of ELF1 (P32519 whole entry): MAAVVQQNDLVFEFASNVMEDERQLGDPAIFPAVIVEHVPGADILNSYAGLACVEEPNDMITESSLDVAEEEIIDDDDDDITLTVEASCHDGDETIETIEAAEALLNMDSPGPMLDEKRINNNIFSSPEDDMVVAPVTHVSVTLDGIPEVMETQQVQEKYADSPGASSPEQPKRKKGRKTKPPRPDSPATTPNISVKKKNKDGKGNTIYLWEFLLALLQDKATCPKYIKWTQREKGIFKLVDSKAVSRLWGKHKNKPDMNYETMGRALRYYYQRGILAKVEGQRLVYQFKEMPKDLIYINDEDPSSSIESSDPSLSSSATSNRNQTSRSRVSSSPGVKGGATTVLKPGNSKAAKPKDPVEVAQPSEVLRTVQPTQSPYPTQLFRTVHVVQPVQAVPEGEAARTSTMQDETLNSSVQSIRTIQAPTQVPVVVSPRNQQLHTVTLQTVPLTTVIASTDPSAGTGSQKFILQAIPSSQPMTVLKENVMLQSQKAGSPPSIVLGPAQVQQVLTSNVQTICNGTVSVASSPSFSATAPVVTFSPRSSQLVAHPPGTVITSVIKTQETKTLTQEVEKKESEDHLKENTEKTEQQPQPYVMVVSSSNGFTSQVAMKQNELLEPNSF
# In short: as §1
# SPIB = SPIB (Homo sapiens, UniProt Q01892 1-262)
# Chain of SPIB (Q01892 whole entry): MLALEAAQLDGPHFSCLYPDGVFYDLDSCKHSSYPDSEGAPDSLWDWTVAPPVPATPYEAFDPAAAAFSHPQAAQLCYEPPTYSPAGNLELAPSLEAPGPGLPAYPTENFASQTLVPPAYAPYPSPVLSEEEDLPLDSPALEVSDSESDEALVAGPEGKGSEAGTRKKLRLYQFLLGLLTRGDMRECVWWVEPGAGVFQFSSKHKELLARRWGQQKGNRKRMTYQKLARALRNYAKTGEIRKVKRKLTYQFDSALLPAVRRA
# In short: as §1
# ELK3 = target: T5, ELK3 (Homo sapiens, UniProt P41970 1-407)
# T5 sequence: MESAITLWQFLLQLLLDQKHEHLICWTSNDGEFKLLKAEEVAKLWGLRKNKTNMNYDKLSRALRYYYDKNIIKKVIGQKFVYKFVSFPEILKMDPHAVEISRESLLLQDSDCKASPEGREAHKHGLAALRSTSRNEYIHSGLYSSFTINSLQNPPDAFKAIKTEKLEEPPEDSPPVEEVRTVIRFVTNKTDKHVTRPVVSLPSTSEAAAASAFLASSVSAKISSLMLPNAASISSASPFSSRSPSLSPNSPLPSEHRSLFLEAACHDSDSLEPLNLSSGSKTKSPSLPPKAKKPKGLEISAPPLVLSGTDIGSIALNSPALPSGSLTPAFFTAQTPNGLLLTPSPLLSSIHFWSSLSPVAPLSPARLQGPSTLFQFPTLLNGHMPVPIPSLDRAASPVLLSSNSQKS
# In short: as §1
# ETV5 = ETV5 (Homo sapiens, UniProt P41161 1-510)
# Chain of ETV5 (P41161 whole entry): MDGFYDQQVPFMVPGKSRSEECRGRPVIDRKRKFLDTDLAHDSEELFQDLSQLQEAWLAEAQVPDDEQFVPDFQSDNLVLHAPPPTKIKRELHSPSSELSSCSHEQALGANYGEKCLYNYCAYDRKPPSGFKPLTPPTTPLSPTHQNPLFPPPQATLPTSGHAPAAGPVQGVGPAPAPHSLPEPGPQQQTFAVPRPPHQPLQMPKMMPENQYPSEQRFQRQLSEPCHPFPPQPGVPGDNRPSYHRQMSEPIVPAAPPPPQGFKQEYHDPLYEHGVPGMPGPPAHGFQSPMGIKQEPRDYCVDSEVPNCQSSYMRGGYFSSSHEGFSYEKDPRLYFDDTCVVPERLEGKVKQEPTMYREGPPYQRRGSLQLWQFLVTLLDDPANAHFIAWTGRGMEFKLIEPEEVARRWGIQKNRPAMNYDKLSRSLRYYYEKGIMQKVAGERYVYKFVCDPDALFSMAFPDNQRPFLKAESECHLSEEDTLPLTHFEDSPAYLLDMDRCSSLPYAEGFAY
# In short: as §1
# SPIC = target: T6, SPIC (Homo sapiens, UniProt Q8N5J4 1-248)
# T6 sequence: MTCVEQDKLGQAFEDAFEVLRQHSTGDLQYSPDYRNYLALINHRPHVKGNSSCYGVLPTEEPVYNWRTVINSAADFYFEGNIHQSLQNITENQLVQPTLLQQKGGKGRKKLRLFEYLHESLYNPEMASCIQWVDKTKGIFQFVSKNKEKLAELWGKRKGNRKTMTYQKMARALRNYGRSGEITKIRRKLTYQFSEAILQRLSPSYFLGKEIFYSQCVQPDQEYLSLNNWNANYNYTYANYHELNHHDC
# In short: as §1
# ETV1 = ETV1 (Homo sapiens, UniProt P50549 1-477)
# Chain of ETV1 (P50549 whole entry): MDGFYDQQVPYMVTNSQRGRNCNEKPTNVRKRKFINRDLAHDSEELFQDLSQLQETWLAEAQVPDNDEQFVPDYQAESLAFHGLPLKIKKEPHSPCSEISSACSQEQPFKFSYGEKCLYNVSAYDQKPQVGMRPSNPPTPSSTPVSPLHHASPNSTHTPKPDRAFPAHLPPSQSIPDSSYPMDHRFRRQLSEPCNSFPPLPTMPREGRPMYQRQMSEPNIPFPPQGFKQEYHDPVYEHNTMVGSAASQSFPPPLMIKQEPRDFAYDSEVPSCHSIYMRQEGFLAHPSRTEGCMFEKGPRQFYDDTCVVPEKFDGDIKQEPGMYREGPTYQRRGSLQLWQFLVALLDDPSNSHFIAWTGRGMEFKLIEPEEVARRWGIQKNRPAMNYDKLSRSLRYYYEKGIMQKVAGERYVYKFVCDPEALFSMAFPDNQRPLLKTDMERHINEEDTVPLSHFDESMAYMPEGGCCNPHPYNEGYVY
# In short: as §1
# ERF = target: T7, ERF (Homo sapiens, UniProt P50548 1-548)
# T7 sequence: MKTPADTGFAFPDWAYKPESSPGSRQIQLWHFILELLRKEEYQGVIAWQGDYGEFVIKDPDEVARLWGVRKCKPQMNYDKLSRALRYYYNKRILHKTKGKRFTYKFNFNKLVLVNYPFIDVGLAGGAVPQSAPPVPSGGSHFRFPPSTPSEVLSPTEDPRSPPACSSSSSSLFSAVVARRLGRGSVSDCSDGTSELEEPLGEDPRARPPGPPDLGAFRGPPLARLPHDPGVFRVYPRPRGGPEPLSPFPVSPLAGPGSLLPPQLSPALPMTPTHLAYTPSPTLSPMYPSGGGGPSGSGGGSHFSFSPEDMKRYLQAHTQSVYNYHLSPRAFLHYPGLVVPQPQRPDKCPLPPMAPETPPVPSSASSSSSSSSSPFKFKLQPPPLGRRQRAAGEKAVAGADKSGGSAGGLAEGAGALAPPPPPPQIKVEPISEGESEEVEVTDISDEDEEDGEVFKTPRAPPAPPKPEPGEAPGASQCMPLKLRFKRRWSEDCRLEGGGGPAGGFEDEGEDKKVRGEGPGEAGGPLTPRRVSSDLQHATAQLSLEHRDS
# In short: as §1
# ETS2 = target: T8, ETS2 (Homo sapiens, UniProt P15036 1-469)
# T8 sequence: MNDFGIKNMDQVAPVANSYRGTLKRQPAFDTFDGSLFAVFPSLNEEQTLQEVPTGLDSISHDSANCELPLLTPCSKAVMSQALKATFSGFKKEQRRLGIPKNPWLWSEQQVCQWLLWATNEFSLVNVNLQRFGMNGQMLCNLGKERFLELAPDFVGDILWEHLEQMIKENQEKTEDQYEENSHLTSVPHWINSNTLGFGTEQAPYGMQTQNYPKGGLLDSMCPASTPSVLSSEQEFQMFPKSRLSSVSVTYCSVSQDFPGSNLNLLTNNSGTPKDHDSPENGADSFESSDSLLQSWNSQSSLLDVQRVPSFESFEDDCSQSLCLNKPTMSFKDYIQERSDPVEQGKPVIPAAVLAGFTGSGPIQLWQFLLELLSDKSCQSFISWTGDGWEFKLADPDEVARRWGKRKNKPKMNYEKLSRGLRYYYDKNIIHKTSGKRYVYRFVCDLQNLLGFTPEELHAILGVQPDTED
# In short: as §1
# SPDEF = target: T9, SPDEF (Homo sapiens, UniProt O95238 1-335)
# T9 sequence: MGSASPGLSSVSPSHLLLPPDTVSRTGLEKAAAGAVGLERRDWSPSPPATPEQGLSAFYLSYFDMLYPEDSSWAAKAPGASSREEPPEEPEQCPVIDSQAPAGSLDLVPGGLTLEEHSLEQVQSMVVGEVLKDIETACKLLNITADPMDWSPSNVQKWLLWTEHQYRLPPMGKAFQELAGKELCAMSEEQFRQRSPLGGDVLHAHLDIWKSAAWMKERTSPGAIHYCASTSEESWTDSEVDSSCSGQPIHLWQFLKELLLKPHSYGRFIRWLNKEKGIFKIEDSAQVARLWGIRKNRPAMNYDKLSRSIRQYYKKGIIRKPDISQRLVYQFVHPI
# In short: as §1
sequence,measurement,setting,value
TGGTGG,binding signal,FLI1,"1.11 fold enrichment (6-mer frequency, TF over GST control)"
same,binding signal,ELK1,"1.01 fold enrichment (6-mer frequency, TF over GST control)"
same,binding signal,GABPA,"1.12 fold enrichment (6-mer frequency, TF over GST control)"
same,binding signal,ERG,"1.1 fold enrichment (6-mer frequency, TF over GST control)"
same,binding signal,ELF1,"1.03 fold enrichment (6-mer frequency, TF over GST control)"
same,binding signal,SPIB,"1.05 fold enrichment (6-mer frequency, TF over GST control)"
same,binding signal,ELK3,"1.22 fold enrichment (6-mer frequency, TF over GST control)"
same,binding signal,ETV5,"1.03 fold enrichment (6-mer frequency, TF over GST control)"
same,binding signal,SPIC,"1.03 fold enrichment (6-mer frequency, TF over GST control)"
same,binding signal,ETV1,"1.04 fold enrichment (6-mer frequency, TF over GST control)"
same,binding signal,ERF,"1.1 fold enrichment (6-mer frequency, TF over GST control)"
same,binding signal,ETS2,"1.08 fold enrichment (6-mer frequency, TF over GST control)"
same,binding signal,SPDEF,"1.02 fold enrichment (6-mer frequency, TF over GST control)"

# From paper PMC7862700, “An all-to-all approach to the identification of sequence-specific readers for epigenetic DNA modifications on cytosine”
